The values below come from PubChem BioAssay AID602393 (Broad Institute, 2012).

Structures are written as SMILES. About 7,000 (2%) of roughly 350,000 compounds were called active. No stated cut-off is given here; in the data, active means activation above about 40%; inconclusive means no clear call, values can overlap the other calls; inactive means below that. This excerpt belongs to a sample that is enriched for actives.

A short description of the assay: Bmi1 luciferase reporter increase in mESCs, primary screen, esBAF inhibitor project, mouse ES cells, Bmi1 luciferase knock-in, single point (AID 602393).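 Further: 0% = median of the plate's neutral control wells and 100% = double that signal; a rise in the Bmi1 reporter signal indicates esBAF inhibition.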 Conditions: 24 h, at 12.5 µM, active compounds read high, 100% = twice the neutral-well signal. In general terms: A reporter such as luciferase makes a cellular process visible.
As to `CCCC#Cc1cnc2c(c1)C(=O)N([C@@H](C)CO)C[C@@H](C)[C@@H](CN(C)C(=O)c1ccccc1)O2`, the reporter increase was -1.26% (inactive).

`CC1CCCC(C)N1C(=O)CN1CCN(c2nc(-c3ccc(F)cc3)cs2)CC1` (stereo not given): the reporter increase is 7.37% (inactive).

Turning to `COc1cccc(C(NC(C)=O)c2nc(-c3cnc4ccccc4c3)cs2)c1` (stereo not given), the reporter increase was -2.81% (inactive).

`C(=N\Nc1ccc2ccccc2n1)/c1ccc2c(c1)OCO2`: the reporter increase is -72.8% (inactive).

In the case of `CN(C)C(CNC(=O)c1cc2ccccc2o1)c1ccccc1` (stereo not given), the reporter increase was 7.21% (inactive).

Take `CC(C)NC(=O)N(C)C[C@H]1Oc2ccc(NC(=O)CCC(F)(F)F)cc2CC(=O)N([C@@H](C)CO)C[C@@H]1C`: the reporter increase is -3.69% (inactive).

As for `N#CNC1=NCN(CCc2ccccc2)CN1`, the reporter increase was -7.73% (inactive).

On to `COc1cccc(-c2ccc3c(c2)O[C@@H](CN(C)Cc2ccncc2)[C@H](C)CN([C@H](C)CO)S3(=O)=O)c1`, for which the reporter increase is 0.833% (inactive).

For `CS(=O)(=O)Nc1cccc(C2=NN(C(=O)c3cccc(F)c3)C(c3cccs3)C2)c1` (stereo not given), the reporter increase is 5.14% (inactive).

With `C[C@@H]1CCCCO[C@@H](CN(C)S(=O)(=O)c2ccccc2)[C@H](C)CN([C@H](C)CO)C(=O)c2cc(NC(=O)CCC(F)(F)F)ccc2O1`, the reporter increase was 3.27% (inactive).

In the case of `CC(OC(=O)CN1C(=O)COc2ccccc21)C(=O)NCc1ccc(F)cc1` (stereo not given), the reporter increase was -4.32% (inactive).

In the case of `COc1ccccc1S(=O)(=O)N1CC[C@H]2[C@@H](CO)N(C)c3ccc(C#Cc4ccccc4)cc3[C@H]21`, the reporter increase was -3.04% (inactive).

Turning to `CCOc1cccc2cc(C(=O)OCC(=O)Nc3c(C)cccc3CC)c(=O)oc12`, the reporter increase is 50.3% (active).

For `C[C@@H]1CN([C@@H](C)CO)C(=O)CCCn2cc(nn2)CO[C@@H]1CN(C)Cc1ccccc1C(=O)O`, the reporter increase is -3.04% (inactive).

For `CSc1ccccc1NC(=O)c1cnc2sc(C)cn2c1=O`, the reporter increase was 68.8% (active).

Consider `O=C1C(=O)N(c2ccccc2)C(c2ccccc2)C1c1ccccc1` (stereo not given), for which the reporter increase is -0.185% (inactive).

`CO[C@@H]1CN(C)C(=O)c2cc(NC(=O)Nc3cccc(Cl)c3)ccc2OC[C@@H](C)N(C)C[C@@H]1C`: the reporter increase was -1.87% (inactive).

As to `O=C(c1cc(-c2cccs2)on1)N1CCCCC1`, the reporter increase was -2.46% (inactive).

In the case of `COc1ccc(C(=O)Nc2ccc3c(c2)OCO3)cc1OC`, the reporter increase is 53.2% (active).

On to `O=C(O)c1cc([N+](=O)[O-])c(Nc2cccc3ccccc23)c([N+](=O)[O-])c1`, for which the reporter increase is 15.6% (inactive).

For `CCOC(=O)c1cc2cc(C)ccc2[nH]1`, the reporter increase is 70.2% (active).

In the case of `COC(=O)c1sccc1N/N=C(\C)c1ccc(F)c(Cl)c1`, the reporter increase is 11.8% (inactive).

For `O=C(c1cccs1)N1CCCC(c2nc(-c3ccc(F)cc3)no2)C1` (stereo not given), the reporter increase was 51.6% (active).

`O=C(Nc1ccc(Cl)c(Cl)c1)c1ccccc1NC(=O)C1CC=CCC1C(=O)O` (stereo not given): the reporter increase is 92.4% (active).

With `COc1cccc(-c2cc3nc4c(c(N5CCC6(CC5)OCCO6)n3n2)CCCC4)c1`, the reporter increase was 42.7% (active).

Regarding `C[C@@H]1CN([C@H](C)CO)C(=O)c2cc(-c3cccc(C#N)c3)cnc2O[C@H]1CN(C)C(=O)C1CCC1`, the reporter increase was -9.7% (inactive).

Turning to `CCOc1cc(/C=C2\SC(N3CCCCC3)=NC2=O)ccc1O`, the reporter increase was 30.3% (inactive).

`C[C@@H]1CN([C@@H](C)CO)C(=O)Cc2cc(NC(=O)Nc3cccc4ccccc34)ccc2O[C@H]1CN(C)S(=O)(=O)c1ccc(Cl)cc1`: the reporter increase was -0.13% (inactive).

With `C=C(C)CSc1nnc(-c2ccc(C)cc2)n1N`, the reporter increase is 57.8% (active).

For the molecule `C[C@@H]1CN([C@@H](C)CO)C(=O)Cc2cc(NS(=O)(=O)c3ccc(Cl)cc3)ccc2O[C@H]1CN(C)CC1CCCCC1`, the reporter increase was 3.84% (inactive).

As for `O=C(CNC(=O)c1cc2c(s1)CCC2)Nc1ccccc1Br`, the reporter increase was 30.7% (inactive).

Turning to `Cc1noc(C)c1-c1ccc(C(=O)NCc2ccncc2)c2occc12`, the reporter increase is 8.81% (inactive).

For `Cc1cc(Cl)c2oc(C(=O)N(C)C(C)c3ccccn3)c(C)c2c1` (stereo not given), the reporter increase was 31.4% (inactive).

Turning to `CCOc1ccc(N(CC(=O)NCCc2ccc(F)cc2)S(=O)(=O)c2ccccc2)cc1`, the reporter increase was 1.13% (inactive).

Take `C=CCn1nc(C(=O)OCC)cc1-c1sc(NC(=O)c2ccccc2)nc1C`: the reporter increase was 4.24% (inactive).

On to `COc1cccc(C(=O)NNC(=O)c2cccc(F)c2)c1`, for which the reporter increase was 46.1% (active).

Turning to `Cc1ccc(-c2nc(COC(=O)c3c(C)noc3C)cs2)cc1`, the reporter increase is 76.6% (active).

On to `C[C@@H]1CN([C@@H](C)CO)C(=O)c2cc(NC(=O)c3ccncc3)ccc2O[C@@H]1CN(C)S(C)(=O)=O`, for which the reporter increase is 0.579% (inactive).

Take `COCCCNC(=O)c1ccc(-c2c(C)noc2C)c2ccoc12`: the reporter increase is 78.5% (active).

For the molecule `COc1cc(NC(=O)CN(C)S(=O)(=O)c2ccc3nc(C)sc3c2)cc(OC)c1`, the reporter increase is -1.66% (inactive).

As for `CCCc1cc(C(=O)N2CCCC(CO)(CCCc3ccccc3)C2)n(C)n1` (stereo not given), the reporter increase was 9.89% (inactive).

Regarding `Cc1noc(C)c1S(=O)(=O)Nc1ccc2c(c1)C(=O)N([C@H](C)CO)C[C@@H](C)[C@@H](CN(C)Cc1ccccc1)OCCCC[C@@H](C)O2`, the reporter increase is 3.09% (inactive).

With `COc1cccc(S(=O)(=O)N(C)C[C@@H]2Oc3cc(C4=CCCCC4)ccc3S(=O)(=O)N([C@H](C)CO)C[C@H]2C)c1`, the reporter increase was -4.77% (inactive).

On to `O=C(CCc1ccccc1)NNC(=O)COc1ccc(Cl)cc1`, for which the reporter increase is -7.85% (inactive).

With `O=C(C[C@H]1C=C[C@H](NC(=O)Cc2ccccn2)[C@@H](CO)O1)NCCc1ccccc1`, the reporter increase was -5.91% (inactive).

For `COc1ccc(NC(=O)N(C)C[C@@H]2Oc3ccc(NC(=O)CCN4CCOCC4)cc3C(=O)N([C@@H](C)CO)C[C@H]2C)cc1`, the reporter increase is 2.67% (inactive).

Regarding `CCC(=O)NC[C@H]1[C@@H](c2ccc(C3=CCCC3)cc2)[C@@H](CO)N1C(=O)C1CC1`, the reporter increase is 0.745% (inactive).

Consider `CCC(=O)N1[C@@H]2CN(C(=O)Nc3ccc(Cl)cc3)c3ccccc3[C@@H]2[C@@H]1CO`, for which the reporter increase is 7.74% (inactive).

On to `COc1ccc(S(=O)(=O)Nc2ccc3c(c2)C(=O)N([C@@H](C)CO)C[C@H](C)[C@H](CN(C)Cc2ccc(C(=O)O)cc2)OCCCC[C@@H](C)O3)cc1`, for which the reporter increase was 6.21% (inactive).

On to `COc1ccc(C(=O)COC(=O)CN2C(=O)C3CC=CCC3C2=O)c(OC)c1` (stereo not given), for which the reporter increase is -4.47% (inactive).

Regarding `CNC(=O)c1sc(NCc2ccccc2OC)nc1C`, the reporter increase was 10% (inactive).

For `C[C@@H]1CCCCO[C@@H](CN(C)S(=O)(=O)c2ccc(F)cc2)[C@@H](C)CN([C@@H](C)CO)C(=O)c2cc(NC(=O)Nc3ccc(F)cc3)ccc2O1`, the reporter increase is 3.89% (inactive).

With `O=C(Oc1ccc([N+](=O)[O-])cc1)c1ccc2ccccc2n1`, the reporter increase was 0.987% (inactive).

Turning to `COCCCNC(=O)c1cccc2c(-c3ccc(O)c(OC)c3)coc12`, the reporter increase was 12.3% (inactive).

As for `Cc1ccc(C2=Nc3c(ccc4ccccc34)C(c3ccncc3)=NN2)cc1`, the reporter increase was 10% (inactive).

On to `C[C@@H]1CN([C@H](C)CO)S(=O)(=O)c2ccc(C#CCN(C)C)cc2O[C@@H]1CN(C)C(=O)C1CCCCC1`, for which the reporter increase is -0.287% (inactive).

As for `CC(C)NC(=O)N(C)C[C@@H]1OCc2ccccc2-c2c(n(C)c3ccccc23)C(=O)N([C@@H](C)CO)C[C@H]1C`, the reporter increase was -0.481% (inactive).

`COc1cccc(C(=O)Nc2cc3c(cc2Br)OCCCO3)c1`: the reporter increase is 82% (active).

With `C[C@H](CO)N1C[C@H](C)[C@H](CN(C)Cc2ccc(C(F)(F)F)cc2)Oc2c(NC(=O)C3CCOCC3)cccc2C1=O`, the reporter increase is -0.743% (inactive).

Turning to `COc1ccccc1NC(=O)N[C@H]1CC[C@H](CCNS(=O)(=O)c2ccc(Cl)cc2)O[C@H]1CO`, the reporter increase is 16.7% (inactive).

Regarding `O=C(c1cc(COc2ccc(F)c(F)c2)on1)N1CCOCC1`, the reporter increase was 37.7% (inactive).

On to `CCOC(=O)C1CCCN(C(=O)c2cncc(Br)c2)C1` (stereo not given), for which the reporter increase was -6.09% (inactive).

As for `Cc1nc2ccccc2c(=O)n1NC(=O)c1ccc(Cl)c([N+](=O)[O-])c1`, the reporter increase was 3.65% (inactive).

On to `CC(=O)N1[C@@H](CO)[C@@H]2c3ccccc3N(S(=O)(=O)c3ccccc3)C[C@@H]21`, for which the reporter increase is 0.543% (inactive).

On to `C#CCSc1nnc(-c2sc3ccccc3c2Cl)o1`, for which the reporter increase was 51% (active).

Consider `COc1ccccc1-c1cnc2c(c1)C(=O)N([C@H](C)CO)C[C@H](C)[C@@H](CN(C)C(=O)CC1CC1)O2`, for which the reporter increase was -6.49% (inactive).

On to `Cc1ccc(OCC(=O)Nc2ccc(N3CCN(C(=O)c4ccco4)CC3)cc2)c(C)c1`, for which the reporter increase is 0.555% (inactive).

Consider `CC1CC(C)CN(CCCNC(=O)c2csc3c2CCCCC3)C1` (stereo not given), for which the reporter increase is -0.645% (inactive).

For the molecule `COc1cc(NC(=O)COC(=O)c2ccc([N+](=O)[O-])s2)cc(OC)c1OC`, the reporter increase was -3.17% (inactive).

Regarding `Cc1cccc(NC(=O)COc2ccccc2C)n1`, the reporter increase is 44.4% (active).

With `Cc1cccnc1CC(C)NC(=O)c1cc(COc2cncc(Cl)c2)on1` (stereo not given), the reporter increase is 9.52% (inactive).

Consider `C[C@@H]1CN([C@@H](C)CO)S(=O)(=O)c2ccc(C#Cc3ccccc3)cc2O[C@@H]1CN(C)C(=O)C1CC1`, for which the reporter increase is -5.48% (inactive).

As to `O=C(Nc1cccc([N+](=O)[O-])c1)N1CCc2ccccc2C1`, the reporter increase was 45.9% (active).

In the case of `CCN(c1cccc(C)c1)S(=O)(=O)c1ccc(-c2coc(C)n2)cc1`, the reporter increase was 2.04% (inactive).

Consider `CCc1sc(C(=O)N2CCN(CC(=O)Nc3cccc(F)c3)CC2)cc1C`, for which the reporter increase was 79.7% (active).

With `CO[C@@H]1CN(C)C(=O)c2cc(NS(C)(=O)=O)ccc2OC[C@H](C)N(C(=O)C2CC2)C[C@@H]1C`, the reporter increase is 0.928% (inactive).

For the molecule `COc1ccc2c(c1)CCc1c(C(=O)N3CCc4ccccc4C3)noc1-2`, the reporter increase is 26.1% (inactive).

`COc1ccc(N(CCC(=O)NCCc2ccccc2)S(=O)(=O)c2ccc(C)cc2C)cc1`: the reporter increase is 77.9% (active).

Regarding `CC=Cc1ccc2n(c1=O)C[C@@H]1[C@@H](CO)[C@H](C(=O)NCCCN3CCOCC3)[C@H]2N1Cc1cocn1` (mixture of isomers), the reporter increase is -2.98% (inactive).

For the molecule `O=C(CNC(=O)c1cccs1)N/N=C/c1cccc(Br)c1`, the reporter increase is -3.05% (inactive).
